Hits are enriched below; roughly 0.34% of the tested compounds scored in any of these assays.
Luc counter = blocks Kinase-Glo luciferase, a counter-screen artifact | AID 1379 | Kinase-Glo luciferase, ATP luminescence, 8 min | Q27757 | 0.28% of 200,000 active | Potency, µM (titrated, usually from 38.3 µM), for the others: at the highest dose activity change, negative = inhibition, usual class: inhibitors; note: potency is the fitted concentration of half-maximal effect; % is set by controls: 0 for no effect and ±100 for the full control effect; nearly all actives have a fitted effect of over 60% in size
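Inhibition of Kinase-Glo luciferase light generation was assessed at 10 uM ATP in pH 7.2 imidazole buffer, with luminescence measured after eight minutes at ambient temperature.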
Lamin A splicing = modulators of lamin A splicing | 0.01% of 200,000 active | HeLa LMNA splicing GFP/RFP minigene ratio, 48 h | Potency, µM (doses to about 46.1 µM), without a hit: at the top dose ratio change, negative = inhibition, usual class: inhibitors | AID 1487; active = well fitted inhibition curve with a large enough effect in the signal ratio, with a control signal flat, not every such curve was filed as active; inconclusive = small, poorly fitted or top-dose-only effect, or effect the other way, or a change in a side signal; the % refers to the signal ratio; note: potency is the fitted concentration of half-maximal effect; % is set by controls: 0 for no effect and ±100 for the full control effect
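Read-out is the ratio of GFP to DsRed2 object intensity, acquired by 488 nm laser-scanning cytometry on HeLa lamin A-EGFP minigene reporter cells. Compound incubation 48 hrs at 37 °C in Opti-MEM with 2% FBS; DMSO 0.5% final.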
TCR activator = activators of T cell receptors; primary human leukocytes, anti-CD3, IL-2 HTRF, 48 h; Potency, µM (highest dose often 9.22 µM), for the others: top-dose activation of IL-2 secretion, actives largely listed as activators; 330,000 tested, under 10 active; note: % of control where 0% means no effect
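IL-2 produced over 48 hr by a-CD3 bead-stimulated primary human leukocytes exposed to compounds was detected with a homogeneous time-resolved FRET immunoassay, 665nm acceptor signal after 320nm excitation.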
IMPase Li cell = cell-permeable IMPase inhibitors with lithium potentiation | Potency, µM (titrated, usually from 59.4 µM), for the others: at the highest dose activity, negative = IMPase inhibition, hits mostly inhibitors | AID 1457 | CHO-M1 cells, IP1 TR-FRET (IP-One), carbachol + lithium | 0.35% of 210,000 active;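 note: IP1 builds up when IMPase is blocked and the TR-FRET signal falls; potency is the fitted concentration of half-maximal effect; plate controls were basal vehicle for no effect and high inhibitor control for full effect; nearly all actives have a fitted effect of over 50% in size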
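IP1 accumulation measured by competitive TR-FRET in lysed CHO-M1 cells after 30 min compound exposure at 37C, with a small lithium addition to potentiate weak responses. Hill-equation AC50 from ratio and donor-channel data.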
Numbers without * were called inactive; [ ] = dose if it differs, or a comment. Unless noted, calls come from the whole dose curve; as a rule, active = well fitted curve in the direction sought with a large enough effect; inconclusive = small, poorly fitted or top-dose-only effect, or another doubt; inactive = no such curve, though single readings can be large; an effect the other way counts as inactive or inconclusive.

Results for CCn1c2ccccc2c2nnc(SCC(=O)Nc3cc(C)on3)nc21 ?
Luc counter: -5%; Lamin A splicing: inconclusive; TCR activator: 0%; IMPase Li cell: 11µM*

What do the screens show for `O=C1c2ccccc2C(=O)C1c1nccc2ccccc12`?
Luc counter: 8.9µM*; Lamin A splicing: 5%; TCR activator: -36%; IMPase Li cell: 21%[38.3 µM]

Results for CS(=O)(=O)Nc1ccc(-c2cn3cccnc3n2)cc1 ?
TCR activator: 3%

Results for CS(=O)(=O)N1CCC2(CCCN(Cc3ccccc3)C2)CC1 ?
Luc counter: -2%; IMPase Li cell: 17%

How did COc1ccc2[nH]c(=O)c(CN(C)C(=O)C3CCCCC3)cc2c1 do in these assays?
Luc counter: -6%; Lamin A splicing: -11%; TCR activator: -2%; IMPase Li cell: 28µM*

How did CCCOc1ccc(C(CC(=O)O)NC(=O)c2sc3ccccc3c2Cl)cc1 (stereo not drawn) do in these assays?
Luc counter: 4%; Lamin A splicing: inconclusive; TCR activator: 1%; IMPase Li cell: 3.2µM*

How did COc1cc(NC(=O)c2ccccc2-n2cnnn2)cc(OC)c1 do in these assays?
TCR activator: -8%

How did CCN(C(=O)Cn1c(Cl)nc2c1c(=O)n(C)c(=O)n2C)C1CCCCC1 do in these assays?
TCR activator: 12%

How did O=C(Nc1cccc(O)c1)C(=O)Nc1ccccn1 do in these assays?
Luc counter: 4.5µM*; Lamin A splicing: -2%; TCR activator: -2%[46.1 µM]; IMPase Li cell: 8%

What do the screens show for `Cc1nc2ccccc2c2nc3ccccc3n12`?
Luc counter: 2%; Lamin A splicing: inconclusive; IMPase Li cell: -2%[38.3 µM]

What do the screens show for `Cc1ccc(-c2csc3ncnc(Cl)c23)cc1`?
Luc counter: 1%; Lamin A splicing: 3%; TCR activator: -5%[46.1 µM]; IMPase Li cell: 6%

What do the screens show for `COC(=O)c1sccc1NC(=O)Nc1ccccc1C`?
TCR activator: 1%

How did CCCCn1c(=O)[nH]c2c(oc3ccccc32)c1=O do in these assays?
TCR activator: 1%

How did Nc1nc2ccccc2n1C(=O)c1ccccc1 do in these assays?
Luc counter: 11µM*; TCR activator: 4%; IMPase Li cell: 1%

What do the screens show for `COc1ncc2nc(-c3ccc(F)cc3)c(=O)n(CCc3ccccc3)c2n1`?
Lamin A splicing: 6%; IMPase Li cell: 14µM*

How did CCOC(=O)Cn1c(=NC(=O)c2nc3ccccc3s2)sc2cc(S(N)(=O)=O)ccc21 do in these assays?
Luc counter: -3%; Lamin A splicing: 0%; TCR activator: 2%[46.1 µM]; IMPase Li cell: 10µM*

What do the screens show for `CC(=NNC(=O)c1cccc(S(=O)(=O)N2CCOCC2)c1)c1ccc(Cl)cc1`?
TCR activator: 6%

What do the screens show for `CC(=O)N1CCC2(CC1)CCN(C(=O)Nc1cccc(C#N)c1)CC2`?
Luc counter: -3%; IMPase Li cell: -5%

Results for Brc1cc(Br)c2ncnc(N3CCCCC3)c2c1 ?
Luc counter: -2%; Lamin A splicing: inconclusive; TCR activator: -33%; IMPase Li cell: 13µM*

Results for COc1ccccc1-c1cc(C(=O)NC(C)C)no1 ?
Luc counter: -6%; Lamin A splicing: 0%; IMPase Li cell: -9%[38.3 µM]

How did Clc1ccc(Cn2ncc3c(N4CCOCC4)ncnc32)cc1 do in these assays?
Luc counter: 5%; Lamin A splicing: -15%; TCR activator: 8%; IMPase Li cell: 10%
